Screens: PubChem BioAssay, several laboratories
This is a sample that favours compounds with a hit; in the whole collection about 1.4% have one here.
PrPC TRFRET = cell surface PrPC inhibition, primary TR-FRET screen | P04156 | TR-FRET read-out | inhibition, % at 13.8 µM | 370,000 compounds, 0.43% hits | AID 720596; in the data active = inhibition above about 24%; note: 0% = median of the test wells and 100% = reference compound wells
PrP 5UTR inh = inhibition of PrP 5' UTR reporter expression; cell-based PrP 5' UTR mRNA reporter, plate reader; inhibition, % (concentration not given with the values); 340,000 compounds, 0.35% hits; in the data active = inhibition above about 52%; note: 0 = median of the neutral control wells
Vc quorum ag = quorum light induction in luxS cqsA deficient V. cholerae | V. cholerae BH1578 lux reporter, luminescence, 6 h | activation, % at 18.7 µM | 350,000 compounds, 0.16% hits | AID 588436; in the data active = activation mostly above about 9.7%, no sharp cut-off
FadD28 FP inh = blocks FadD28 binding to the bisubstrate probe | fluorescence polarization | inhibition, % at 12.5 µM | 360,000 compounds, 0.22% hits | AID 588549; in the data active = inhibition above about 8.5%, passing the limit was not always enough
SSB-PriA inh = inhibitors of Klebsiella pneumoniae PriA binding to SSB C-terminal tail. AlphaScreen SSBct-PriA binding, biotinylated peptide. AID 1272365. inhibition, % at 33 µM. 430,000 compounds, 0.6% hits; in the data active = inhibition mostly above about 37%, no sharp cut-off; inactive = mostly below about 20%;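 note: plate controls were negative control peptide for no effect and reference peptide for full effect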
Numbers without * were called inactive; i = inactive; x = no result given; ! = repeats disagree.

SMILES	PrPC TRFRET	PrP 5UTR inh	Vc quorum ag	FadD28 FP inh	SSB-PriA inh
O=[N+]([O-])c1cc(F)c(N2CCCCCC2)cc1N1CCc2ccccc2C1	x	x	x	x	54.8*
CCSc1nnc(NC(=O)c2cnccn2)s1	x	x	x	x	-5.6
C[C@H](NC(=O)C(=O)NCC1CCN(C(=O)c2ccncc2)CC1)c1ccccc1	x	x	x	x	-12.0
CN(C)c1nc(NCc2ccccc2)nc(Oc2ccc(=O)[nH]n2)n1	-0.6	-23.4	16.7*	-2.9	-12.8
CC1CCN(c2ccc(-c3cccs3)nn2)CC1	-1.1	79.7*	0.4	-3.9	3.5
c1ccc2sc(C34CC5CC(CC(C5)C3)C4)nc2c1	x	x	x	x	-15.0
Cc1ccccc1NC(=O)NC1CCS(=O)(=O)C1 (stereo unspecified)	3.4	-7.9	i	-3.1	-6.9
CCCCCCNC(=O)c1c(O)c2cccc3c2n(c1=O)CCC3	-1.7	-12.7	16.7*	0.1	-1.3
Cc1ccc(C(=O)O)cc1-c1ccc(/C=C2\SC(=O)N(CC(=O)Nc3ccccc3)C2=O)o1	0.9	-16.3	-0.1	17.5*	-19.0
Cn1cc(S(=O)(=O)Nc2ccccc2-c2cn3ccsc3n2)cn1	x	x	x	x	-3.0
CCN(CC)c1ccc(/C=N/Nc2nc3ccccc3[nH]2)cc1	37.3*	-69.3	-5.6	3.1	x
CCOC(=O)c1sc(Nc2nc3cc(OC)c(OC)cc3s2)nc1C	x	x	x	x	-18.0
CCN(CC)CCN(C(=O)c1ccc2c(c1)CCCC2)c1nc2ccc(OC)cc2s1	-3.9	17.4	-0.3	-2.1	46.0*!
COc1ccc(C(=O)Oc2c(CN3CCOCC3)cc(Cl)c3cccnc23)cc1	3.7	2.8	4.2	-0.8	-9.0
COc1ccc(OC)c2sc(NNC(=O)c3ccc(S(=O)(=O)N(C)C)cc3)nc12	x	x	x	x	42.0*
Nc1nc(-c2ccccn2)nc2sccc12	x	x	x	x	125.5*
O=c1oc2ccccc2c(O)c1C=C1C=Nc2ccccc21	x	x	x	x	-13.9
O=C(O)CSC(C(=O)Nc1ccc(Br)cc1)c1ccc(Cl)cc1 (stereo unspecified)	-3.5	-13.9	-0.2	2.5	-17.3
c1ccc(-c2nc(N3CCOCC3)c3ccccc3n2)nc1	-15.0	-4.7	i	0.2	61.7*
O=[N+]([O-])c1cc(F)c(N2CCc3ccccc3C2)cc1N1CCCCCC1	x	x	x	x	65.5*
COc1ccccc1NC(=S)N/N=C1\CC(C)(C)Oc2ccc(O)cc21	-11.3	-30.8	-0.9	0.6	x
CC(OC(=O)CNS(=O)(=O)c1ccc2ccccc2c1)C(=O)N(C)c1ccccc1 (stereo unspecified)	0.3	-4.6	-3.6	-3.6	0.7
O=C(c1cc2cc(F)ccc2s1)N1C2CCC1CC(S(=O)(=O)c1ccccc1)C2 (stereo unspecified)	x	x	x	x	77.0*
Oc1c(Cl)ccc2cccnc12	x	x	x	x	81.8*
COc1ccc(OC)c(N)c1	-3.1	-7.2	3.1	-2.3	74.3*
SMILES	PrPC TRFRET	PrP 5UTR inh	Vc quorum ag	FadD28 FP inh	SSB-PriA inh
Cc1cc(/C=C2\SC(=S)NC2=O)c(C)[nH]1	-4.5	-25.7	-0.1	32.7*	-4.5
CCCn1nc(NS(=O)(=O)c2cccc3nonc23)c2cc3cc(C)ccc3nc21	3.2	-8.4	-0.4	-2.7	1.9
Cn1cnc2cnc(Cl)nc21	x	x	x	x	-6.0
O=C(c1csc(Nc2ccccc2)n1)N1CCN(c2ccccc2)CC1	x	x	x	x	21.0*
C#CCOCCOCCOCCNc1nc(N2CCN(C(=O)C(Cc3cc4ccccc4[nH]3)n3cc(C(N)Cc4ccc(O)cc4)nn3)CC2)nc(N2CCN(C(=O)C(Cc3cc4ccccc4[nH]3)n3cc(C(N)Cc4ccc(O)cc4)nn3)CC2)n1 (stereo unspecified)	x	x	x	x	39.4*
O=C(O)CSC(C(=O)Nc1ccc(C(F)(F)F)cc1)c1ccccc1 (stereo unspecified)	2.5	-7.7	-0.6	10.0*	-1.9
O=C(Nc1ccc2c(c1)CN(C(=O)C1CC1)CC2)c1ccc(F)cc1Cl	x	x	x	x	-1.0
Cc1cn2c(=O)c(C(=O)NCc3ccco3)cnc2s1	x	x	x	x	-9.0
COc1ccc(N=Nc2cc(C)ccc2O)cc1	-8.1	-37.3	-0.2	-0.3	76.7*
Cc1oc(=O)c(NC(=O)c2ccccc2)cc1C(N)=O	0.0	-13.0	-0.2	-0.1	-19.6
O=C(NCCC(=O)N1CCCCCCC1)c1ccc(Br)cc1	4.4	-8.8	-0.6	-3.2	4.5
O=C(Nc1ccon1)c1ccc(N2CCCCC2)c([N+](=O)[O-])c1	-8.1	-113.3	-0.3	-2.1	1.5
COc1cc(COCC2CCN(CC(=O)Nc3cccnc3)CC2)cc(OC)c1	x	x	x	x	9.0
C[C@@]12C(=O)OC(=O)[C@]1(C)C1CCC2O1	40.6*	29.3	0.8	-0.5	-10.1
C=CCn1c(O)c(C=Nc2c(C)n(C)n(-c3ccccc3)c2=O)c(=O)[nH]c1=O	10.8	-23.6	0.6	-1.8	-7.4
O=C(CSc1ccc2nnc(-c3ccccn3)n2n1)N1CCCCCC1	x	x	x	x	-2.0
Cc1cc(=O)[nH]c(-n2nc(C)c(CCC(=O)Nc3ccc(C(C)C)cc3)c2C)n1	x	x	x	x	-7.0
O=C(NCCc1cnc[nH]1)c1nnn(-c2ccccc2)c1-n1cccc1	x	x	x	x	-7.0
COc1ccc(-c2cnc(SCC(=O)Nc3nc(C(C)(C)C)cs3)n2Cc2ccco2)cc1	5.0	-10.6	-1.0	-2.8	25.3
COCCn1c(NS(=O)(=O)c2ccc(C)cc2)c(S(=O)(=O)c2ccc(C)cc2)c2nc3ccccc3nc21	x	x	x	x	63.0*
Cc1ccccc1-c1nc(C#N)c(N2CCCCC2)o1	6.5	-17.6	0.3	-3.9	59.4*
COc1ccccc1NC(=O)CSc1nnc(-c2ccccn2)n1Cc1ccco1	5.3	-16.8	i	-1.2	62.6*
CC1CCN(C2=C(NS(=O)(=O)c3ccc(Br)cc3)C(=O)c3ccccc3C2=O)CC1	-34.9	-27.6	-0.2	0.2	69.9*
COc1cc(CNCCc2c[nH]c3ccccc23)ccc1OCc1ccc(F)cc1	-11.3	-2.3	-1.8	-13.0	39.7*
CC(C)CSC1=NSC2=NC(=O)/C(=C\c3coc4ccccc4c3=O)C(=N)N12	10.3	-18.6	1.3	14.4*	1.2
SMILES	PrPC TRFRET	PrP 5UTR inh	Vc quorum ag	FadD28 FP inh	SSB-PriA inh
O=c1[nH]c2ccc(NCc3ccccc3OCc3ccc(Cl)cc3)cc2[nH]1	1.4	-10.2	0.7	-2.3	92.3*
O=C(c1cccn(Cc2cccc(C(F)(F)F)c2)c1=O)N1CCc2ccccc21	x	x	x	x	-20.0
Cc1nc2ncccn2c1-c1csc(Nc2ccc(O)cc2)n1	-15.8	-4.5	-0.5	1.0	12.8
O=C(c1ccccc1)N1CCN(c2ccc(NCc3ccc4c(c3)OCO4)cc2)CC1	5.1	-6.8	0.0	1.3	46.2*
CC(=O)Nc1ccc(S(=O)(=O)Nc2nc3ccccc3nc2Nc2ccc(O)c(C(=O)O)c2)cc1	3.1	-11.3	-0.6	13.2*	5.2
COc1ccc(NC(=O)C(c2cc3c(cc2[N+](=O)[O-])OCO3)N2CCN(C=O)CC2)cc1 (stereo unspecified)	-6.9	-16.6	-0.2	2.6	-0.4
O=c1cc(Nc2ccc3c(c2)OCCO3)[nH]c(=O)n1C1CCCCC1	1.9	-41.3	i	15.1*	-5.9
Fc1ccc(Nc2nc(Nc3ccc(F)c(Cl)c3)nc(N3CCOCC3)n2)cc1	x	x	x	x	3.0
O=C(Cc1csc(NC(=O)Nc2cccc(Cl)c2)n1)NCCc1c[nH]c2ccccc12	x	x	x	x	-5.0
CCOC(=O)c1c(C)[nH]c(N=Nc2ccccc2C)c1C	-5.3	-34.8	i	0.5	62.0*!
Cn1nnnc1Sc1ccc([N+](=O)[O-])cc1Cl	-18.3	-8.6	i	-1.3	8.3
